Screens (PubChem BioAssay)
Sampled rows, rich in hits. Any-hit rate of the full collection: about 11%.
HPGD block – blocks human HPGD enzyme activity. Potency, µM, hits mostly inhibitors. purified HPGD, NADH fluorescence kinetic, PGE2 substrate. P15428. 150,000 tested, 4.3% active
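20 nM HPGD preincubated 15 min at room temperature with compound in 50 mM Tris-HCl pH 8, 0.01% Tween 20. Started with 1 mM NAD+ and 30 uM prostaglandin E2; NADH fluorescence (360/450 nm) read 5 times over 30-s intervals, last minus first.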
PNC inhibitor – inhibitors of perinucleolar compartment assembly | PC3M PTB-GFP, PNC prevalence imaging, 16 h; stronger effect = lower value | activity change (PNC), negative = inhibition, % at 10 µM | 140,000 tested, 3.1% active;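 active = readout at or below -70, meaning at least 70% loss of cells showing the perinucleolar compartment, a nuclear body marking cancer cells; inconclusive = readout between -30 and a set limit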
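PC3M cells stably expressing PTB-GFP, 750–1000 cells/well, treated 16 h at 37 °C with compound (23 nl of library stock), in duplicate. After paraformaldehyde fixation and Hoechst stain, imaged at 20x; PNC prevalence scored by image analysis.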
ALDH1A1 inh – blocks purified human ALDH1A1 activity. P00352. Purified ALDH1A1, NADH fluorescence, propionaldehyde substrate. Potency, µM (doses to about 75.3 µM), hits mostly inhibitors. 220,000 tested, 7.3% active. AID 1030
Target sequence (P00352 whole entry, looked up): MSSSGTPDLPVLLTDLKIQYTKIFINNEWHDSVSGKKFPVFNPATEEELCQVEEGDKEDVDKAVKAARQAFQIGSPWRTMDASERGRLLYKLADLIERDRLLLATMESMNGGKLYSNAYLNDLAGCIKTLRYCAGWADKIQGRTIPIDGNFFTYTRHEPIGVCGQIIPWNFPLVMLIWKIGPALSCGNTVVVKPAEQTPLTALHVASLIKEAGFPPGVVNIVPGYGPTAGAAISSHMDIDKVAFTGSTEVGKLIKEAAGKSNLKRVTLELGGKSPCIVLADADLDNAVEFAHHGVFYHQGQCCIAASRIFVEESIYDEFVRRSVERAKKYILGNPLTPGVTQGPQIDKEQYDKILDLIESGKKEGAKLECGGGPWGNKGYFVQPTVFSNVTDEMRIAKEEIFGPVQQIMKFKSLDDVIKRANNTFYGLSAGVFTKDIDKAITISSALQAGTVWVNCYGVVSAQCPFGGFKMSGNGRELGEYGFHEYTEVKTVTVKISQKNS
Numbers stand for hits; 0 = inactive; ? = inconclusive; - = no result shown; ! = not active in a repeat; [ ] = dose if it differs, or a comment. Unless noted, calls follow the shape of the dose curve; as a rule, active = well fitted inhibition curve with a large enough effect (not every such curve was filed as active); inconclusive = small, poorly fitted or top-dose-only effect, or another doubt; inactive = no such curve, though single readings can be large or run the other way.

SMILES	HPGD block	PNC inhibitor	ALDH1A1 inh
COc1ccccc1/C=C/C(=O)Nc1cccc(S(=O)(=O)NC2=NCCCCC2)c1	-	-	0
CCc1cccc(C)c1NC(=O)CO/N=C(\C)c1cc2ccccc2o1	0	0	0
Cc1nc2ccc(S(=O)(=O)N(C)CC(=O)Nc3ccccc3F)cc2s1	-	-	0
Cc1cccc(NS(=O)(=O)c2ccc3c(c2)Cc2cc(S(=O)(=O)Nc4cccc(C)c4C)ccc2-3)c1C	0	0	0
CN(C)c1ccc(NS(=O)(=O)c2ccc(Cl)cc2)cc1	0	0	?
Cc1cccc(NC(=O)c2ccc(-c3ccccc3[N+](=O)[O-])o2)c1	-	-	2.24µM
O=c1c(=Nc2ccccc2O)c(=O)c2ccccc12	-	-	22µM
O=C(CCN1C(=O)C2CC=C(Cl)CC2C1=O)NCc1ccco1 (centres undefined)	0	0	22µM
CC(=NC1CCCC1)c1c(C)[nH]n(-c2nc3ccccc3s2)c1=O	0	0	14µM
NC(=O)c1c(NC(=O)CN2C(=O)CCC2=O)sc2c1CCCCC2	?	0	14µM
CC(=O)NCCNS(=O)(=O)c1ccc(C)c([N+](=O)[O-])c1	-	-	0
Cc1cccc(OCCCC(=O)NC(C)c2ccccc2)c1 (centres undefined)	0	0	0
Cc1ccccc1C1CC(=O)Oc2ccc(O)cc21 (centres undefined)	28µM	-	20µM
O=C(CN1CCN(c2ccc(Cl)cc2)CC1)c1ccc2c(c1)OCO2	0	0	8.91µM
O=C(NCc1cc(Br)cc(Br)c1OC(=O)c1ccccc1[N+](=O)[O-])c1ccccc1	-	0	0
CN(C)c1ccc(-c2nc(Nc3ccncc3)c3ccccc3n2)cc1	?	-	0
Cc1ccc(NC(=O)Nc2cccs2)c(Cl)c1	0	?	0
COc1ccc(CNc2cc(C)nc3ncnn23)c(OC)c1	31.6µM	?	0
CC(C)Nc1nc(NC(C)C)nc(N(C#N)CCOc2ccc(Cl)cc2Cl)n1	0	0	0
COc1ccccc1-n1cccc1C=O	-	-	0
O=C1C=C(NNC(=O)c2cccnc2)CC(c2ccco2)C1 (centres undefined)	-	-	0
Cc1c(NC(=O)CN2c3ccccc3CC2C)c(=O)n(-c2ccccc2)n1C (centres undefined)	-	-	0
O=C(CSc1nccc(=O)[nH]1)Nc1cccc(S(=O)(=O)N2CCOCC2)c1	-	-	0
Cc1ccc(-c2nnc3cccc(Cl)n23)cc1	-	-	0
O=C(O)/C=C/c1coc2ccccc2c1=O	0	0	0
SMILES	HPGD block	PNC inhibitor	ALDH1A1 inh
CCOc1ccc(NC(=O)c2ccccc2OCC(=O)c2ccccc2)cc1	0	0	0
O=C(CSc1nnc2ccccn12)Nc1ccccc1C(=O)O	-	-	0
Cc1ccc(NC(=O)COC(=O)/C=C/c2cccs2)cc1	28µM	?	0
CC(COc1ccccc1)N1CCC(CO)(Cc2ccccc2)CC1 (centres undefined)	-	-	0
Nc1nncn1C(=O)CCCOc1ccc(Cl)cc1Cl	?	?	0
COc1cc(SC#N)ccc1N=Cc1c(C)[nH]n(-c2cccc3ccccc23)c1=O	?	?	0.447µM
COc1ccccc1Oc1c(C)oc2c(CN3CCN(CCO)CC3)c(O)ccc2c1=O	?	0	?
CCCCN1Cc2cc(C(=O)c3cc(F)ccc3O)cnc2NC1=O	?	0	?
CCOc1ccc(N(CC(=O)Nc2ccccc2C)S(=O)(=O)c2c(C)noc2C)cc1	0	-88	?
COc1ccccc1NCC(=O)N/N=C(\C)c1ccc(Br)s1	0	0	0
Clc1ccccc1-c1nn2c(COc3ccccc3)nnc2s1	28.2µM	0	20µM
CCOC(=O)C=C(C(=O)OCC)C(=O)OCC	-	-	0
COc1ccc(-n2nnnc2SCC(=O)Nc2ccccc2N2CCOCC2)cc1OC	-	-	0
CCONC(=O)Nc1ccccc1	0	?	0
COc1cc(NC(=O)C2CCC(CNc3c(N4CCC(C)CC4)c(=O)c3=O)CC2)cc(OC)c1 (centres undefined)	0	0	0
O=C(NCCc1c[nH]c2ccccc12)C1CCC(Cn2c(=S)[nH]c3ccccc3c2=O)CC1 (centres undefined)	0	0	0
COc1cc2nc(SCC(=O)NCCc3ccccc3)n(Cc3ccco3)c(=O)c2cc1OC	0	0	3.5µM
CSc1nc(-c2ccccc2)nc(N2CCCC2)c1C(C)=O	20µM	0	0
CCn1c2ccccc2c2cc(/C=N/n3c(-c4cc(C)[nH]n4)n[nH]c3=S)ccc21	-	-	12.6µM
Cc1occc1C(=O)NNC(=O)C1CCCCC1	0	0	0
Cc1ccc(-c2onc3ccc(C4OCCO4)cc23)cc1	-	-	0
Oc1ccc(Br)cc1-c1cc(-c2ccc(Cl)cc2)n[nH]1	?	?	0
O=C(NC(=S)Nc1ccc(Oc2ccccc2)cc1)c1ccc(Cl)cc1	0	?	14.1µM
O=C(Nc1ccccn1)C1COc2ccccc2O1 (centres undefined)	0	0	0
CCOc1c(Cl)cc(/C=N/NC(N)=S)cc1OC	0	0	0
SMILES	HPGD block	PNC inhibitor	ALDH1A1 inh
N#CCCSc1ncnc2c1oc1ccccc12	0	0	?
O=C(Nc1nc(-c2ccc(Oc3ccccc3)cc2)cs1)C1=COCCO1	?	0	?
CCN1C(=O)[C@H]2[C@H]3[C@H](O)[C@H](O)C/C(=N/NC(=O)OCc4ccccc4)[C@H]3CC[C@@H]2C1=O	-	-	0[13.5 µM]
COc1cc(C=C(C(C)=O)C(C)=O)ccc1O	0	0	0
C=CCOc1cccc(C2C(C(=O)c3ccco3)=C(O)C(=O)N2Cc2ccncc2)c1 (centres undefined)	0	0	?
CC1CCc2sc(C(=O)N=Nc3c(O)[nH]c4ccccc34)cc2C1 (centres undefined)	0	0	0
O=C(c1cc2c(s1)CCCC2)N1CCN(Cc2ccc3c(c2)OCO3)CC1	0	0	14µM
CC(Cc1n[nH]c(=S)o1)c1ccccc1 (centres undefined)	-	-	18µM
Cc1ccc(O)c(-c2cc(-c3ccccc3F)[nH]n2)c1	4.5µM	0	0
COC(=O)/C(=C\C(=O)c1ccc([N+](=O)[O-])cc1)Nc1ccc(OC)cc1	-	-	0
O=C(O)CC1SC(N/N=C/c2ccc(Br)cc2)NC1=O (centres undefined)	-	-	0
COC(=O)CC1(c2ccccc2)C(=O)c2ccccc2C1=O	0	0	0
O=C(O)c1ccc(CNc2ccccc2C(=O)O)cc1	?	-131	?
CC(C)(C)N1C(=O)[C@H]2[C@H]3[C@H](O)[C@H](O)C/C(=N/OCc4ccccc4)[C@H]3CC[C@@H]2C1=O	-	-	0[13.5 µM]
COc1ccc(NC(=O)/C(C#N)=C/c2ccc(Br)o2)cc1	0	0	0
O=C(O)/C=C/C(=O)Nc1ccc(NC(=O)c2ccccc2)c(Cl)c1	-	-	2.24µM
Cc1ccc(C(OC(=O)c2ccco2)C(=O)NC2CCCCC2)cc1 (centres undefined)	0	0	0
Cc1sc(NC(=O)Nc2ccccc2)c(C(N)=O)c1C	-	-	13µM
Nn1cc(Br)c(=O)[nH]c1=O	-	-	0
